Data taken from PubChem BioAssay AID1159580 (chemical genetic matrix, 2015).
Several values for one entry are separate records, joined by “and”; a condition that tells them apart may be missing. Identical values can stand only once. The campaign covered roughly 5,500 compounds. About 2,000 (36%) were called active. Not shown: some 18% with an inconclusive outcome. Rule as the data show it: active = normalized growth mostly below about 0.91 (no sharp cut-off); inconclusive = no clear call, values can overlap the other calls; inactive = mostly above about 0.92. The list shows a part of the results.

Test: chemical genetic growth profiling, strain panel (AID 1159580);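 also: tested at 20 µM; growth read once vehicle control cultures reached saturation at 30 °C; 1 = growth at the plate median or of vehicle wells; lower values mean less growth of the strain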
Details: S. cerevisiae deletion strains, growth OD
[1] = locus YAL013W, strain DEP1, stronger effect = lower value
[2] = locus YAL040C, strain CLN3, stronger effect = lower value
[3] = locus YDR363W, strain ESC2, stronger effect = lower value
[4] = locus YER002W, strain NOP16, stronger effect = lower value
[5] = locus YGR078C, strain PAC10, stronger effect = lower value
[6] = locus YNL175C, strain NOP13, stronger effect = lower value
[7] = locus YNL197C, strain WHI3, stronger effect = lower value
[8] = locus YNL224C, strain SQS1, stronger effect = lower value
[9] = locus YOR083W, strain WHI5 (second series), stronger effect = lower value
[10] = locus YPL055C, strain LGE1, stronger effect = lower value
[11] = locus YNL153C, strain GIM3, stronger effect = lower value

Measured: normalized growth

O=C(O)CN(CCOCCOCCN(CC(=O)O)CC(=O)O)CC(=O)O
inactive: [1] 1.03 | [2] 0.99 | locus YCL061C, strain MRC1 (second series), stronger effect = lower value 1 | [3] 1 | [4] 0.996 | [5] 1.01 | locus YMR263W, strain SAP30, stronger effect = lower value 1 | [6] 0.996 | [7] 1 | [8] 0.992 | locus YNL322C, strain KRE1, stronger effect = lower value 1.02 | [9] 1.01 | [10] 1.06

O=C(O)CN(CCN(CC(=O)O)CC(=O)O)CCN(CC(=O)O)CC(=O)O
inactive: [2] 1.03 | [4] 1.01 | [11] 1.16 | [6] 1.01 | [7] 1.02 | [8] 1 | [9] 1.07
active: [1] 0.278 | [3] 0.194 | [10] 0.198

O=C(O)CN(CCN(CC(=O)O)CC(=O)O)CC(=O)O
inactive: locus YBR021W, strain FUR4, stronger effect = lower value 1.04 | locus YBR229C, strain ROT2, stronger effect = lower value 0.995 | locus YCL029C, strain bik1, stronger effect = lower value 0.958 | locus YDL035C, strain GPR1, stronger effect = lower value 0.869 | locus YDL074C, strain BRE1, stronger effect = lower value 0.885 | locus YDR101C, strain arx1, stronger effect = lower value 0.989 | locus YDR162C, strain NBP2, stronger effect = lower value 0.918 | locus YDR388W, stronger effect = lower value 1.02 | locus YEL061C, strain CIN8, stronger effect = lower value 0.934 | locus YER110C, stronger effect = lower value 0.938 | locus YER155C, strain BEM2, stronger effect = lower value 1.01 | locus YER167W, strain BCK2, stronger effect = lower value 0.936 | locus YGL078C, strain dbp3, stronger effect = lower value 0.985 | locus YGR252W, strain gcn5, stronger effect = lower value 0.994 | locus YHR030C, strain SLT2, stronger effect = lower value 0.97 and 0.976 | locus YHR079C, strain IRE1 (second series), stronger effect = lower value 0.991 | locus YHR079C, strain IRE1, stronger effect = lower value 0.934 | locus YHR094C, strain hxt1, stronger effect = lower value 0.994 | locus YIL066C, strain RNR3, stronger effect = lower value 0.925 | locus YIL125W, strain kgd1, stronger effect = lower value 1.01 | locus YIR030C, strain dcg1, stronger effect = lower value 0.96 | locus YJL095W, strain BCK1, stronger effect = lower value 0.849 and 0.971 | locus YJL134W, strain LCB3, stronger effect = lower value 0.972 | locus YJL168C, strain set2, stronger effect = lower value 0.989 | locus YJR043C, strain POL32, stronger effect = lower value 0.891 | locus YJR066W, strain TOR1, stronger effect = lower value 0.888 | locus YKL009W, strain mrt4, stronger effect = lower value 0.97 | locus YKL068W, stronger effect = lower value 0.996 | locus YKL085W, strain MDH1 (second series), stronger effect = lower value 1.03 | locus YKL085W, strain MDH1, stronger effect = lower value 1.03 | locus YKL190W, strain CNB1, stronger effect = lower value 0.94 | locus YLR039C, strain RIC1, stronger effect = lower value 0.914 | locus YLR102C, strain apc9, stronger effect = lower value 0.995 | locus YLR113W, strain HOG1, stronger effect = lower value 1.09 | locus YLR262C, strain YPT6, stronger effect = lower value 0.827 | locus YLR330W, strain CHS5, stronger effect = lower value 0.944 | locus YLR342W, strain FKS1 (second series), stronger effect = lower value 0.871 | locus YLR371W, strain rom2, stronger effect = lower value 0.984 | locus YML016C, strain PPZ1, stronger effect = lower value 0.934 | locus YML032C, strain rad52, stronger effect = lower value 0.937 | locus YML124C, strain tub3, stronger effect = lower value 0.979 | locus YMR078C, strain ctf18, stronger effect = lower value 0.99 | locus YMR307W, strain GAS1, stronger effect = lower value 0.928 | locus YNL183C, strain NPR1, stronger effect = lower value 0.973 | locus YNL250W, strain rad50, stronger effect = lower value 1.01 | locus YNL271C, strain bni1, stronger effect = lower value 0.982 | locus YNL298W, strain CLA4, stronger effect = lower value 0.99 | locus YNL307C, strain MCK1, stronger effect = lower value 0.991 | locus YNR052C, strain pop2, stronger effect = lower value 0.953 | locus YOL006C, strain TOP1, stronger effect = lower value 1.23 | locus YOL012C, strain htz1 0.486 | locus YOL147C, strain pex11, stronger effect = lower value 0.983 | locus YOR061W, strain CKA2, stronger effect = lower value 0.913 | locus YOR069W, strain VPS5, stronger effect = lower value 0.947 | locus YOR144C, strain elg1, stronger effect = lower value 0.976 | locus YOR231W, strain MKK1, stronger effect = lower value 0.92 | locus YOR316C, strain cot1, stronger effect = lower value 0.979 | locus YPL256C, strain CLN2, stronger effect = lower value 1.07 | locus YPR119W, strain clb2, stronger effect = lower value 0.992 | locus YPR141C, strain kar3, stronger effect = lower value 0.992 | locus YPR163C, strain tif3, stronger effect = lower value 0.99
active: locus YDL101C, strain DUN1, stronger effect = lower value 0.889 | locus YDL185W, strain tfp1, stronger effect = lower value 0.282 | locus YDL192W, strain arf1, stronger effect = lower value 0.826 | locus YDR318W, strain mcm21, stronger effect = lower value 0.817 | locus YDR502C, strain sam2, stronger effect = lower value 0.769 | locus YGL086W, strain mad1, stronger effect = lower value 0.79 | locus YGL248W, strain PDE1, stronger effect = lower value 0.826 | [5] 0.82 | locus YGR135W, strain pre9, stronger effect = lower value 0.819 | locus YGR229C, strain SMI1, stronger effect = lower value 0.774 | locus YHR129C, strain ARP1, stronger effect = lower value 0.87 | locus YHR200W, strain rpn10, stronger effect = lower value 0.893 | locus YIL073C, strain SPO22, stronger effect = lower value 1.99 [resistant] | locus YJL187C, strain SWE1 (second series), stronger effect = lower value 0.861 | locus YKR001C, strain vps1, stronger effect = lower value 0.769 | locus YLR058C, strain SHM2, stronger effect = lower value 0.863 | locus YLR268W, strain sec22, stronger effect = lower value 0.801 | locus YLR418C, strain cdc73, stronger effect = lower value 0.764 | locus YMR223W, strain ubp8, stronger effect = lower value 0.793 | locus YNL067W, strain RPL9B, stronger effect = lower value 0.813 | [11] 0.834 | locus YNL233W, strain BNI4, stronger effect = lower value 0.847 | locus YOR136W, strain idh2, stronger effect = lower value 0.909 | locus YOR184W, strain ser1, stronger effect = lower value 0.699 | locus YPR167C, strain met16, stronger effect = lower value 0.902 | strain wtn01, stronger effect = lower value 0.816
